# Laboratory results as given in PubChem BioAssay AID1851 (National Center for Advancing Translational Sciences (NCATS), 2009).
# Hit rate of the full screen: of about 16,000 compounds, about 5,800 (36%) were called active. Inconclusive results (about 23%) are left out. The call rests on the fitted dose curve; in most records, active means well fitted curve in the direction sought with a large enough effect; inconclusive means small, poorly fitted or top-dose-only effect, or effect the other way; inactive means no such curve, though single readings can be large or run the other way. Some of the results follow.
# Molecular target: Cytochrome P450 2C19 (Homo sapiens) (UniProt P33261)
# Experiment: Cytochrome panel assay with activity outcomes
# Details: recombinant CYP, pro-luciferin dealkylation, luminescence, p450-cyp2c19; series mostly up to 57.1 µM; activity, negative = inhibition: at the top concentration
# On the % scale 0 is the no-effect control and ±100 the full control effect.
# Sequence of Cytochrome P450 2C19 (Homo sapiens) (P33261 whole entry, looked up): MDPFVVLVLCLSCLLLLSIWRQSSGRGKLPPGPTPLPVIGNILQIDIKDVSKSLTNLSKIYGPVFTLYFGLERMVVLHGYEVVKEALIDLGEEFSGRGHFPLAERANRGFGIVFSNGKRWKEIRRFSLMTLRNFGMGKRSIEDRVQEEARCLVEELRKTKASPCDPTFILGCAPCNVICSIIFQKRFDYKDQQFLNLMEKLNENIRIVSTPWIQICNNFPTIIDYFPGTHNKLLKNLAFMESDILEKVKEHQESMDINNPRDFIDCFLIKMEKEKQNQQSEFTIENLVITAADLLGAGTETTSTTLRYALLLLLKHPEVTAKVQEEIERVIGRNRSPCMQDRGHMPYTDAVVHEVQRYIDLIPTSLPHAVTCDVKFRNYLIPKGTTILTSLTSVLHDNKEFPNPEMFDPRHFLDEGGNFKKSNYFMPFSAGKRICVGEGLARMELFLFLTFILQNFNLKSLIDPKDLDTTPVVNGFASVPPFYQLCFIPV
SMILES,AC50,"activity, negative = inhibition"
COc1ccc(-n2c(=O)c(C)nc3cnc(Nc4ccccc4)nc32)cc1,–,-35.7% (inactive)
COc1ccc(Nc2ncc3c(n2)CC(c2ccc(C)cc2)CC3=O)cc1 (stereo unspecified),8.91 µM (active),–
CCN(CC)CCOc1ccc(Cc2ccccc2)cc1,15.8 µM (active),–
c1ccc(Nc2nc(-c3cccnc3)nc3ccccc23)cc1,inactive,–
CC(=O)Nc1ccc(S(=O)(=O)NC2(C(F)(F)F)NC(=O)N(c3ccc(Cl)cc3)C2=O)cc1 (stereo unspecified),–,1.91% (inactive)
O=C(CNC(=O)c1ccco1)OC(C(=O)c1ccccc1)c1ccccc1 (stereo unspecified),5.62 µM (active),–
Cn1cccc1C(=O)N1CCC2(CCN(C(=O)Nc3cccc(F)c3)CC2)CC1,–,-21.4% (inactive)
CCC(CC)C(=O)Nc1c2cnn(-c3ccccc3)c2nc(=O)n1-c1ccccc1,–,-20% (inactive)
C/C(=N\Nc1ccc([N+](=O)[O-])cc1)c1cccc(N)c1,1.26 µM (active),–
N#Cc1cccc(C(c2nnnn2C2CCCC2)N2CCCCCC2)c1 (stereo unspecified),5.62 µM (active),–
CCCS(=O)(=O)N1CCCC(C(=O)NCCCN2CCN(c3ccc(F)cc3)CC2)C1 (stereo unspecified),–,-29.7% (inactive)
Cc1ccccc1C(=O)NC(=S)NCC(=O)c1ccccc1,4.47 µM (active),–
O=c1cnc2cnc(Nc3ccccc3)nc2n1C[C@H]1CCCO1,–,-34.8% (inactive)
O=C(N[C@@H](Cc1ccccc1)C(=O)CCl)OCc1ccccc1,5.01 µM (active),–
C=CCNC(=O)c1csc(-c2ccccc2)n1,10 µM (active),–
O=C(c1ccco1)N1CCC2(CC1)CCN(c1ccc(-c3ccccc3)cc1)CC2,inactive,–
N#C/C(=C\c1ccc(Cl)cc1)c1nc2ncccc2[nH]1,25.1 µM (active),–
O=C(NC1CCCC1)C(c1ccc(F)cc1)N(Cc1ccc(F)cc1)C(=O)c1ccn[nH]1 (stereo unspecified),5.01 µM (active),–
COC(=O)[C@@H]1O[C@@H](SCCN)[C@@H](O)[C@H](O)[C@H]1O,–,31.9% [at 11.4 µM] (inactive)
Cc1ccc(NC(=O)C2C3CCCC2C3c2ccccc2)cc1C (stereo unspecified),–,-21.6% (inactive)
CN(c1ccc(C(=O)NCC2CCCO2)cc1)S(=O)(=O)c1ccccc1 (stereo unspecified),–,-9.95% (inactive)
CS(=O)(=O)N(CC(=O)Nc1c(F)cccc1F)c1ccc(C23CC4CC(CC(C4)C2)C3)cc1,11.2 µM (active),–
Cn1c(N)nc2c(nc(OCc3ccccc3)n2[C@@H]2O[C@H](CO)[C@@H](O)[C@@H]2O)c1=O,–,-3.29% [at 11.4 µM] (inactive)
Cc1cc(C)cc(NC(=O)C/C(N)=N/O)c1,–,-15.2% (inactive)

SMILES,AC50,"activity, negative = inhibition"
O=C(Nc1ccc(F)cc1F)c1cccn1-c1ncc(C(F)(F)F)cc1Cl,10 µM (active),–
Cc1ccccc1NC(=O)/C(=C/c1ccccc1)c1ccccc1,10 µM (active),–
Clc1ccc(CSc2nnc(-c3cccnc3)o2)cc1,3.55 µM (active),–
Cc1nnc(-c2cnn(-c3ccccc3)c2N)n1Cc1ccc(F)cc1,17.8 µM (active),–
COc1ccc(OC)c(C(=O)CN2C(=O)NC(C)(c3ccccc3)C2=O)c1 (stereo unspecified),0.224 µM (active),–
CN(CCc1ccccn1)Cc1ccc(Cl)cc1Cl,0.447 µM (active),–
CCCC[C@@H]1C[C@H]1C(NC(=O)c1ccccc1)c1ccc(-c2ccccc2)cc1 (stereo partly specified),–,9.73% (inactive)
CN(Cc1ccco1)c1ncnc2ccc(-c3ccccc3C(F)(F)F)cc12,3.16 µM (active),–
O=C(Cc1csc(Nc2nc(=S)[nH]c3ccccc23)n1)NCc1cccc(Cl)c1,0.794 µM (active),–
Cc1nn(Cc2c(F)c(F)c(F)c(F)c2F)c(C)c1NC(=O)c1c(-c2ccccc2)nn(-c2ccccc2)c1C,2.24 µM (active),–
OCCN1CCN(C(=S)c2ccc(Br)cc2)CC1,4.47 µM (active),–
Clc1ccc(Cl)c(SCCCN2CCNCC2)c1,–,11.4% [at 11.4 µM] (inactive)
CC(=O)[C@@]1(O)Cc2c(O)c3c(c(O)c2[C@H](O[C@H]2C[C@H](N)[C@H](O)[C@H](C)O2)C1)C(=O)c1ccccc1C3=O,–,-27.6% (inactive)
CCCCN(Cc1ccccc1)C(=O)c1cnc2n(c1=O)CCS2,–,8.84% (inactive)
O=C(c1cccc(F)c1)N1CCC2(CCN(Cc3cc(C(F)(F)F)cc(C(F)(F)F)c3)CC2)CC1,–,22.7% (inactive)
Cc1c(Cl)cnc(NC(=O)COC(=O)CCS(=O)(=O)c2ccccc2)c1Cl,20 µM (active),–
Cc1ccc(CCN2CC(C(=O)NCCCN(C)Cc3ccccc3)CC2=O)cc1 (stereo unspecified),–,7.47% (inactive)
O=c1nc(N2CCOCC2)ccn1-c1nc(-c2ccccc2)oc1-c1ccccc1,–,-22.4% (inactive)
COC(=O)N1CCC2(CCN(Cc3nccs3)CC2)CC1,–,12.1% (inactive)
O=c1[nH]n(-c2cccc3cccnc23)c(=O)c2ccccc12,11.2 µM (active),–
COc1ccc(OC)c2[nH]c(=O)c(CCNC(=O)c3ccc(S(=O)(=O)N4CCCC4)cc3)cc12,11.2 µM (active),–
CC(=O)O[C@]12CC[N@+]3(C)CCCC[C@@H]3[C-]1Nc1ccccc12,–,34.8% [at 11.4 µM] (inactive)
O=C(Cn1cnc2ccccc2c1=O)NCCC(=O)Nc1ccc2c(c1)OCCO2,–,-14.1% (inactive)
Cc1cc(-c2n[nH]c(=S)o2)c(C)n1-c1ccccc1,–,-95.6% (inactive)

SMILES,AC50,"activity, negative = inhibition"
O=C1c2cccc3c(Cl)ccc(c23)C(=O)N1O,–,-13.7% (inactive)
Cc1c(Cl)c(S(N)(=O)=O)cc2c1=NC=NS=2(=O)O,–,8.1% [at 11.4 µM] (inactive)
COc1ccc(CNc2ncnc3ccc(-c4cccc(NS(C)(=O)=O)c4)cc23)c(OC)c1,2.51 µM (active),–
CCCCCCCCCCCCC(=O)N1CCCC[C@H]1CNC(=O)[C@@H](N)CCCCN,7.94 µM (active),–
COc1ccc(COc2ccsc2C(=O)Nc2ccc(Cl)c(Cl)c2)cc1,7.94 µM (active),–
COc1ccc(NC(=O)c2ccc(-c3ccc(-c4noc(C)n4)cc3C)cc2)cc1OCCN(C)C,–,-37% (inactive)
CN(C)C(=C(C#N)C#N)N1CCN(c2ccc(Cl)c(Cl)c2)CC1,10 µM (active),–
COc1cc(=O)n2c(n1)SCCC2,–,-7.61% (inactive)
COc1ccc(CCNC(=O)COc2ccc(S(=O)(=O)NC3CCCCC3)cc2Cl)cc1,7.94 µM (active),–
O=C(c1cc(C(F)(F)F)cc(C(F)(F)F)c1)N1CCC[C@@]2(CCN(Cc3ccccc3)C2)C1,–,-36% (inactive)
CCn1c(-c2ccccc2Cl)nn(CC(=O)Nc2ccc(OC)cc2)c1=S,3.55 µM (active),–
NCCCCC(=O)O,–,10.4% (inactive)
Nc1nc(N)[n+]([O-])c(N)c1NCO,–,33.1% [at 11.4 µM] (inactive)
COc1ccc(CNc2ncnc3ccc(-c4c(C)noc4C)cc23)c(OC)c1,10 µM (active),–
O=C(Nc1ccccc1)N1CCC2(CC1)CCN(C(=O)c1cnccn1)CC2,–,-4.33% (inactive)
C[C@H]1[C@@H](O)[C@@H](C)\C=C/C=C\C=C/C=C\C=C/C=C\C=C/[C@@H](O[C@H]2O[C@@H](C)[C@@H](O)[C@@H](N)[C@@H]2O)C[C@@H]2O[C@](O)(C[C@@H](O)C[C@@H](O)[C@@H](O)CC[C@@H](O)C[C@@H](O)CC(=O)O[C@H]1C)C[C@@H](O)[C@H]2C(=O)O (stereo in doubt),–,96.2% [at 25.6 µM] (inactive)
O=C(O)c1ccc(C(=O)O)c(C(=O)O)c1.[NH-][C@@H]1CCCC[C@@H]1[NH-].[Pt],–,-17.9% [at 11.4 µM] (inactive)
c1ccc(-c2ccc(C3=Nn4c(Cn5nnc6ccccc65)nnc4SC3)cc2)cc1,14.1 µM (active),–
O=c1cc(-c2ccccc2)[nH]n1-c1ccc([N+](=O)[O-])cc1,8.91 µM (active),–
O=C(O)c1cc2cc(Cl)ccc2oc1=O,–,-20.3% (inactive)
O=C(CN1C(=O)C2C3C=CC(C3)C2C1=O)Nc1ccc2c(c1)OCCO2 (stereo unspecified),–,-37.3% (inactive)
CCC(C)Nc1c([N+](=O)[O-])cc(C)cc1[N+](=O)[O-] (stereo unspecified),7.94 µM (active),–
CCOc1[nH]n(-c2ccc(Cl)cc2)c(=O)c1C=Nc1ccc(O)cc1,–,-6.82% (inactive)
CCOc1ccc(CN(C(=O)c2oc3ccccc3c2C)C2CCS(=O)(=O)C2)cc1 (stereo unspecified),1.41 µM (active),–

SMILES,AC50,"activity, negative = inhibition"
Cc1ccc(NC(=O)CCC(=O)c2ccc(F)cc2)cc1Cl,3.98 µM (active),–
Cc1cccc(Oc2ncnc3onc(C)c23)c1C,5.01 µM (active),–
CCOC(=O)COc1c(OC)cc(Cl)cc1C1Nc2ccccc2C(=O)N1c1cccc(C)c1 (stereo unspecified),1.41 µM (active),–
Cc1cccc(C(=O)N2CCN(c3ccc([N+](=O)[O-])c(NCc4ccco4)c3)CC2)c1,7.94 µM (active),–
CN(C)CCCn1cnc2cc(Cl)c(Cl)cc21,–,51.6% [at 11.4 µM] (inactive)
Cc1ccc(N=Nc2c(N)[nH]n3c(=O)c4c(nc23)CCCC4)cc1,25.1 µM (active),–
COC(=O)[C@@H]1CC[C@H](C)[C@@H](c2ccc(C)cc2)N1C(=O)c1ccc(/C=N\O[C@@H](C)c2cn([C@H]3COC[C@H]3O)nn2)cc1,–,-29.4% [at 11.4 µM] (inactive)
O=c1c(-c2ccc(F)c(F)c2)nc2cncnc2n1Cc1ccccc1Cl,6.31 µM (active),–
CCCOc1ccc(C(=O)CCNc2ccc(C)c(Cl)c2)cc1,0.398 µM (active),–
O=C(c1cnccn1)N1CCC2(CC1)CN(Cc1nccs1)C2,–,30.2% (inactive)
O=C(CSc1nc2ccc([N+](=O)[O-])cc2s1)c1ccc2ccccc2c1,–,-43.1% [at 11.4 µM] (inactive)
CN(C)C(=O)c1ccc(-c2ccc3ncnc(N4CCOCC4)c3c2)cc1,–,-28.9% (inactive)
CNC(=O)NC(=S)NC(=O)c1ccc(OC)cc1,14.1 µM (active),–
COc1cccc(-c2nc(NCCc3c[nH]c4ccc(OC)cc34)c3ccccc3n2)c1,1.58 µM (active),–
O=C(Cc1ccc(Cl)cc1)NNC(=O)Nc1cccc2ccccc12,–,-29.4% (inactive)
CC1CCN(CCc2nc3cc(NC(=O)NC4CCCCC4)ccc3n2C)CC1,–,-5.62% (inactive)
O=C(O)c1ccc(C(=O)c2ccccc2)c(C(=O)O)c1,–,33.3% [at 11.4 µM] (inactive)
COc1cccc2c1C(=N)c1c(O)c3c(c(O)c1C2=O)C[C@](O)(C(C)=O)C[C@@H]3O[C@H]1C[C@H](N)[C@@H](O)[C@H](C)O1,–,-44.3% [at 11.4 µM] (inactive)
CC(C)C(NC(=O)C1CCCCC1)C(=O)NCc1ccccn1 (stereo unspecified),–,-5.05% (inactive)
COc1cccc(CN2C(=O)N(C(C)C)C(N(O)C(=O)NC(C)C)C2(C)C)c1OC (stereo unspecified),14.1 µM (active),–
O=C(O)c1ccccc1-c1ccccc1C(=O)Nc1ccc2c(c1)[nH]c(=O)c1ccccc12,–,-24.7% [at 11.4 µM] (inactive)
CCNc1ncc2nc(-c3ccc(Cl)cc3)c(=O)n(C3CC3)c2n1,–,-23.3% (inactive)
Cc1ccc(-c2nnc(-c3ccc4ccccc4c3)o2)cc1,–,10.3% [at 11.4 µM] (inactive)
c1ccc2nc(-c3ccncc3)ccc2c1,3.55 µM (active),–
